The values below come from PubChem BioAssay (NCATS).

A word on the viability: it is a read-out of living cells in per cent, often relative to untreated cells.

The structures appear in SMILES notation. Unmarked numbers belong to inactive results. Inconclusive results are not listed. The source made the active and inactive calls. Calls follow the shape of the dose curve; as a rule, active = well fitted curve in the direction sought with a large enough effect; inconclusive = small, poorly fitted or top-dose-only effect, or another doubt; inactive = no such curve, though single readings can be large; an effect the other way counts as inactive or inconclusive.

The nature of experiment [1]: Quantitative High-Throughput drug screen in 47 multiple myeloma cell lines against the NCATS MIPE library collection: SKMM1_PLB cell viability assay (AID 1919863). Also: nearly all actives have a fitted effect of over 35% in size. Also: potency is read from the fitted curve at half-maximal effect. The note with it: SKMM1 myeloma viability, CellTiter-Glo ATP, 48 h; viability: stronger effect = lower value. In a few lines: (§1)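 500 cells/well per myeloma line exposed to pinned MIPE 4.0 compounds for 48 h at 37 °C, 5% CO2. Viability read as ATP by CellTiter-Glo luminescence, normalised to DMSO-only (100%) and media-only (0%) wells.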
(Cellular ATP, detected with luciferase, serves as a proxy for viable cell number.)

Experiment [2] is described as follows: Quantitative High-Throughput drug screen in 47 multiple myeloma cell lines against the NCATS MIPE library collection: VP6_DJ cell viability assay (AID 1919867). Also: nearly all actives have a fitted effect of over 40% in size. Also: potency is read from the fitted curve at half-maximal effect. In a few lines: as §1
The nature of experiment [3]: Quantitative High-Throughput drug screen in 47 multiple myeloma cell lines against the NCATS MIPE library collection: PE2_PLB cell viability assay (AID 1919869). Also: nearly all actives have a fitted effect of over 35% in size. Also: potency is read from the fitted curve at half-maximal effect. The method, boiled down:
as §1

A short description of experiment [4]: Quantitative High-Throughput drug screen in 47 multiple myeloma cell lines against the NCATS MIPE library collection: PCM6_Riken cell viability assay (AID 1919870). Also: nearly all actives have a fitted effect of over 30% in size. Also: potency is read from the fitted curve at half-maximal effect. In a few lines: as §1
Experiment [5] in a line: Quantitative High-Throughput drug screen in 47 multiple myeloma cell lines against the NCATS MIPE library collection: RPMI8226_ATCC cell viability assay (AID 1919871). Also: nearly all actives have a fitted effect of over 30% in size. Also: potency is read from the fitted curve at half-maximal effect. In a few lines:
as §1

Experiment [6] can be described thus: Quantitative High-Throughput drug screen in 47 multiple myeloma cell lines against the NCATS MIPE library collection: KMS11_JCRBsus cell viability assay (AID 1919873). Also: nearly all actives have a fitted effect of over 50% in size. Also: potency is read from the fitted curve at half-maximal effect. The method, boiled down:
as §1

A short description of experiment [7]: Quantitative High-Throughput drug screen in 47 multiple myeloma cell lines against the NCATS MIPE library collection: KMS28BM_JCRB cell viability assay (AID 1919874). Also: nearly all actives have a fitted effect of over 35% in size. Also: potency is read from the fitted curve at half-maximal effect. In a few lines:
as §1

A short description of experiment [8]: Quantitative High-Throughput drug screen in 47 multiple myeloma cell lines against the NCATS MIPE library collection: OPM2_DSMZ cell viability assay (AID 1919872). Also: nearly all actives have a fitted effect of over 30% in size. Also: potency is read from the fitted curve at half-maximal effect. The method, boiled down:
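Relative luminescence from CellTiter-Glo served as the viability signal, referenced to DMSO-treated (100%) and cell-free medium (0%) controls. Treatment lasted 48 hours at 37C with 500 cells per well.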

A short description of experiment [9]: Quantitative High-Throughput drug screen in 47 multiple myeloma cell lines against the NCATS MIPE library collection: XG6_PLB cell viability assay (AID 1919865). Also: nearly all actives have a fitted effect of over 40% in size. Also: potency is read from the fitted curve at half-maximal effect. The method, boiled down: as §1
A short description of experiment [10]: Quantitative High-Throughput drug screen in 47 multiple myeloma cell lines against the NCATS MIPE library collection: UTMC2_PLB cell viability assay (AID 1919868). Also: nearly all actives have a fitted effect of over 55% in size. Also: potency is read from the fitted curve at half-maximal effect. The note with it: CellTiter-Glo ATP luminescence, 48 h; viability (% of DMSO control): at 45.8 µM (top of the series). The method, boiled down:
as §1

A short description of experiment [11]: Quantitative High-Throughput drug screen in 47 multiple myeloma cell lines against the NCATS MIPE library collection: U266_ATCC cell viability assay (AID 1919864). Also: nearly all actives have a fitted effect of over 35% in size. Also: potency is read from the fitted curve at half-maximal effect. In a few lines:
as §1

Experiment [12] can be described thus: Quantitative High-Throughput drug screen in 47 multiple myeloma cell lines against the NCATS MIPE library collection: XG1_PLB cell viability assay (AID 1919866). Also: nearly all actives have a fitted effect of over 35% in size. Also: potency is read from the fitted curve at half-maximal effect. In a few lines: as §1
For experiment [13], the target named is Cytochrome P450 3A4 (Homo sapiens) (UniProt P08684). Nature of the experiment: qHTS for inhibitors of CYP3A4 against the NCATS DSHEA and TCM libraries (AID 1919971).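 Also: % is scaled to controls: 0 for no effect and ±100 for the full control effect; inhibition lowers luminescence from luciferin made by CYP3A4.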 The method, boiled down:
(§2)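 Read-out is luminescence after P450-Glo detection (30 min, RT). Before that: 15 min compound–enzyme preincubation, then 30-45 min reaction with 1x NADPH regeneration solution, substrate concentration isoform-specific.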

The target of experiment [14] is Cytochrome P450 2D6 (Homo sapiens) (UniProt P10635). As to the kind of experiment: qHTS for inhibitors of CYP2D6 against the NCATS DSHEA and TCM libraries (AID 1919972). Also: % is scaled to controls: 0 for no effect and ±100 for the full control effect. The method, boiled down: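 Luminescent P450-Glo read-out of CYP2D6 turnover of a luciferin substrate after NADPH-driven reaction of 30-45 min at room temperature. Compounds were first preincubated 15 min with enzyme at titrated concentrations; quinidine was the intraplate control.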
Chain of Cytochrome P450 2D6 (Homo sapiens) (P10635 whole entry, looked up): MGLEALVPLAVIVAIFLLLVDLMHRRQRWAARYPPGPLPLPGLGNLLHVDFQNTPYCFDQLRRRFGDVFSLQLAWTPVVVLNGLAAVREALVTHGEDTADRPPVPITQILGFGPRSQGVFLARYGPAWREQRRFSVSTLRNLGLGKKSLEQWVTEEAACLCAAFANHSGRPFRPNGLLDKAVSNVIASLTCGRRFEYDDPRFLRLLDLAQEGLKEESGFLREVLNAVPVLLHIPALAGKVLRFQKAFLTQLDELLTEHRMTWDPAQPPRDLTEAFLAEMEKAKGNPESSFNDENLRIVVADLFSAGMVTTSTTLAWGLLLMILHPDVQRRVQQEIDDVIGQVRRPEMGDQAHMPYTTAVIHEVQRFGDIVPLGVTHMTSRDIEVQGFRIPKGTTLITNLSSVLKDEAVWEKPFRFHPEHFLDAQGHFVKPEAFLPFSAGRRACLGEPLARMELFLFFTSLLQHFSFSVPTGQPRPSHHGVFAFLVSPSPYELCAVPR
A general note: Quantitative high-throughput screening tests each substance at several concentrations.

Experiment [15] concerns the target Cytochrome P450 2C9 (Homo sapiens) (UniProt P11712). Nature of the experiment: qHTS for inhibitors of CYP2C9 against the NCATS DSHEA and TCM libraries (AID 1919973).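 Also: luminogenic pro-luciferin CYP2C9 substrate turned into luciferin with NADPH regeneration; % is scaled to controls: 0 for no effect and ±100 for the full control effect.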 The method, boiled down: as §2
The target in experiment [16] is Cytochrome P450 2C19 (Homo sapiens) (UniProt P33261). Nature of the experiment: qHTS for inhibitors of CYP2C19 against the NCATS DSHEA and TCM libraries (AID 1919974).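 Also: luminescence from luciferin released by CYP2C19 oxidation of a pro-luciferin substrate; potency is read from the fitted curve at half-maximal effect.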 The note with it: CYP2C19 enzyme inhibition, luminescence qHTS. In a few lines:
as §2

Experiment [17] is described as follows: KB-3-1 P-gp reporter qHTS against the NCATS DSHEA and TCM libraries (AID 1919975). Also: 0% is about no effect. In a few lines:
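KB-3-1 parental line, 1536-well qHTS: cells seeded, ~4 h attachment, pintool compound addition, ~72 h at 37C, then CellTiter-Glo, 30 min RT, luminescence. Concentration-response format.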

Experiment [18] can be described thus: qHTS Counterscreen for compound interference against the NCATS DSHEA and TCM libraries (AID 1919978).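 Also: compounds preincubated with 1 µM D-luciferin or buffer before detection reagent; % of control where 0% means no effect.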 The note with it: firefly luciferase detection reagent interference, luminescence. In a few lines:
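Compounds, titrated from 19.5 nM to 39.8 uM final, were pinned onto 1 uM D-luciferin or plain 100 mM potassium phosphate. After 15 min at room temperature, luciferin detection reagent was added for 30 min before the luminescence read.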

Experiment [19] can be described thus: Dual reporter qHTS for agonist of Pregnane X Receptor (hPXR) against the NCATS DSHEA and TCM libraries: Fluorescence readout (AID 1920058). Also: 0% is about no effect. In a few lines: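 HepG2 hPXR-Luc, 2000 cells/well, 5 h attach; cpds ~24 h, 37 °C/5% CO2; CellTiter-Fluor 1 h; fluor. Ex/Em 405/540 nm = viability.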

Chain of Cytochrome P450 2C9 (Homo sapiens) (P11712 whole entry, looked up): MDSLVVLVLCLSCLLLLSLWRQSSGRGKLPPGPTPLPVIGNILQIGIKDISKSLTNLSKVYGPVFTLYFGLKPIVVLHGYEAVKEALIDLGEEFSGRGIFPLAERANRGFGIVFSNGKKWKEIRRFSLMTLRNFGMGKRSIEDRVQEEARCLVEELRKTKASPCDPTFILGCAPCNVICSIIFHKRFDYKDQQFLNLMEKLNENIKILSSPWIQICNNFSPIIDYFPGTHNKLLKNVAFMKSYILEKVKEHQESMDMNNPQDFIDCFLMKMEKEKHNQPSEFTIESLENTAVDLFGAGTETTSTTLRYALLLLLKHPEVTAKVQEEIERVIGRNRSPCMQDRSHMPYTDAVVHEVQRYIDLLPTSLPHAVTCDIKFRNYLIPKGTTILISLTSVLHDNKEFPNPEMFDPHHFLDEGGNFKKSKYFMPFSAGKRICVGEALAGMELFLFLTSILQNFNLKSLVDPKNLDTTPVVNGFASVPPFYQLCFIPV
Chain of Cytochrome P450 3A4 (Homo sapiens) (P08684 whole entry, looked up, canonical isoform): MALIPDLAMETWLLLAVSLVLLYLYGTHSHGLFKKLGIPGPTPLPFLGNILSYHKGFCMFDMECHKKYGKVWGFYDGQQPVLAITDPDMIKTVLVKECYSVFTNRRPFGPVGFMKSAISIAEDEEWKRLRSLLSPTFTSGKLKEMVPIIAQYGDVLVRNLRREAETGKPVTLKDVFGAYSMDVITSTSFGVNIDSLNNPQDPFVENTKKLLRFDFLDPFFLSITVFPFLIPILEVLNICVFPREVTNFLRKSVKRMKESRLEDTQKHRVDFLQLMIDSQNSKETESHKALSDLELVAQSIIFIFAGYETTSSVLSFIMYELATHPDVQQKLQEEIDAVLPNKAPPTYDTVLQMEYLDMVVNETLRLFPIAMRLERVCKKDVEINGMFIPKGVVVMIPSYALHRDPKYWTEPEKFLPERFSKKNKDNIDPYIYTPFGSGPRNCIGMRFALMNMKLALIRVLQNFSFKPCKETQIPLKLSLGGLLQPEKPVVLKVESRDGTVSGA
Chain of Cytochrome P450 2C19 (Homo sapiens) (P33261 whole entry, looked up): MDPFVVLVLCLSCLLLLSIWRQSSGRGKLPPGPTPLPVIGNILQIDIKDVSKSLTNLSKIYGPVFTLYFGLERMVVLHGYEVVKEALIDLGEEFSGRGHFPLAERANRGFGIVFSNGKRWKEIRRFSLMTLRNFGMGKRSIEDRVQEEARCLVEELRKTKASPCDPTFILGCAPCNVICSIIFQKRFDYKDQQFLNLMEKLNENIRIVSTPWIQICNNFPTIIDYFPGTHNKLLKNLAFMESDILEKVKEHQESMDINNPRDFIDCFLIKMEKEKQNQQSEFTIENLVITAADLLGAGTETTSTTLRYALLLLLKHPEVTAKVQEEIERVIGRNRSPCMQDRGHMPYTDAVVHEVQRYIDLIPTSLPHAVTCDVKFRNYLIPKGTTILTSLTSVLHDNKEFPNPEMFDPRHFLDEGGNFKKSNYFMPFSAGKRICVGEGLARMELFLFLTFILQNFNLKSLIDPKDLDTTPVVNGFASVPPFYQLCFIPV

Turning to `CNC(=O)c1ccccc1Sc1ccc2c(C=Cc3ccccn3)n[nH]c2c1`, the Potency in experiment [1] was 13.2 µM (active); in experiment [2] it was 14.8 µM (active); in experiment [3], 20.9 µM (active); in experiment [4], 7.43 µM (active); in experiment [5], 18.7 µM (active); in experiment [6], 1.18 µM (active). Moreover, the Potency in experiment [7] is 23.5 µM (active).
`CCOC(CN1C(=O)[C@](CC(=O)Nc2ccc(C)cc2)(NC(=O)Nc2ccc(C)cc2)c2ccccc21)OCC`: the viability in experiment [1] was 93.3%. In addition, the Potency in experiment [2] is 26.4 µM (active); in experiment [3], 23.5 µM (active); in experiment [6], 26.4 µM (active). Further, the Potency entry in experiment [8] was “inactive”.
`COc1cc2ncnc(-n3nc(-c4ccccn4)nc3N)c2cc1OC`: the Potency is 0.662 µM (active) in experiment [1]; 1.05 µM (active) in experiment [9]; 6.62 µM (active) in experiment [2]; 3.32 µM (active) in experiment [10]; 3.72 µM (active) in [3]; 4.69 µM (active) in [4]. In addition, the Potency result in experiment [8], in experiment [6] and in [7] was “inactive” throughout.
Take `N#Cc1ccc(NC(=O)Nc2ccccc2Br)c2n[nH]nc12`: in experiment [1], the viability is 115%. Besides, the Potency in experiment [9] is 5.26 µM (active). Further, in experiment [8], the Potency result is “inactive”.
`CO[C@H]1C(=O)[C@]2(C)[C@@H](OC)C[C@H]3OC[C@@]3(OC(C)=O)[C@H]2[C@H](OC(=O)c2ccccc2)[C@]2(O)C[C@H](OC(=O)[C@H](O)[C@@H](NC(=O)OC(C)(C)C)c3ccccc3)C(C)=C1C2(C)C`: the viability in [1] was 65.2%. For the same compound, the Potency in experiment [2] is 0.001 µM (active); in [4], 0.0012 µM (active). In addition, the Potency entry in [10], in [3], in [5], in [8], in experiment [6] and in [7] was “inactive” in each case.
Consider `OC[C@H]1O[C@@H](n2cnc3c2NC=NC[C@@H]3O)C[C@H]1O`, for which the viability in experiment [1] is 110%. Also, the results for the Potency in [2] and in experiment [3] were 14.8 µM (active) and 11.8 µM (active), respectively. Further, the Potency result in experiment [10], in experiment [5] and in [8] was “inactive” each time.
Regarding `COc1ncc(-c2ccc3nccc(-c4ccnnc4)c3c2)cc1NS(=O)(=O)c1ccc(F)cc1F`, the Potency is 0.0118 µM (active) in [1], 0.0187 µM (active) in experiment [9], 0.0332 µM (active) in experiment [4] and 0.0026 µM (active) in experiment [8].
Take `COc1ccc(-c2coc3cc(O)ccc3c2=O)cc1`: the Potency result in experiment [11], in experiment [9], in [12], in experiment [2], in experiment [3] and in experiment [4] was “inactive” in each case. Also, the Potency result in [5] and in [8] was “inactive” throughout. Further, the Potency in experiment [6] was 18.7 µM (active); in [16] it was 14.1 µM (active). Further, the compound was classed as inactive in [13], in [14], in experiment [15], in experiment [17] and in experiment [19]. In addition, in [18], the max response was -1.37%.
In the case of `O=c1c(-c2ccc(O)cc2)coc2cc(OC3O[C@H](CO)[C@H](O)[C@H](O)[C@H]3O)cc(O)c12` (stereo partly drawn), the Potency was 8.33 µM (active) in experiment [11]; 1.32 µM (active) in experiment [9]; 1.18 µM (active) in experiment [12]; 2.64 µM (active) in experiment [2]; 5.9 µM (active) in experiment [10]; 9.35 µM (active) in experiment [3]. The results for the Potency in [4] and in [5] were 2.64 µM (active) and 16.6 µM (active), respectively. The Potency result in experiment [8] is “inactive”.
On to `O=C(Nc1cc(Cl)cc2c1[nH]c1cnccc12)c1cccnc1`, for which the Potency in [11] is 20.9 µM (active); in experiment [9], 2.64 µM (active); in experiment [12] it was 5.26 µM (active); in experiment [2], 7.43 µM (active). The Potency result in experiment [8] and in experiment [6] was “inactive” each time.
As for `Cc1cnc(C(=O)O)c[n+]1[O-]`, the Potency result in [11], in experiment [9], in [12], in experiment [10], in [3] and in experiment [4] was “inactive” each time. For the same compound, the Potency result in experiment [6] and in experiment [7] was “inactive” throughout.
Take `Cc1c(NC(=O)c2ccc(C(C)(C)C)cc2)cccc1-c1cn(C)c(=O)c(Nc2ccc(C(=O)N3CCOCC3)cc2)n1`: the Potency was 23.5 µM (active) in experiment [11]; 20.9 µM (active) in [9]; 9.35 µM (active) in experiment [12]; 14.8 µM (active) in experiment [3]; 14.8 µM (active) in experiment [5]; 18.7 µM (active) in experiment [7].
